The list is not random: actives were taken first. Their share in the collection is about 1.1%.
HTT cytoprotect: qHTS Multiplex Assay to Identify Dual Action Probes in a Cell Model of Huntington: Cytoprotection (ATP). actives 0.14% (n = 230,000). PC12 HTT-Q103 induced, cytoprotection, ATP luminescence, 40 h. Potency, µM (highest dose often 56.4 µM), for inactives: cytoprotection (ATP increase), actives largely listed as activators; also: potency is read from the fitted curve at half-maximal effect; % of control where 0% means no effect; nearly all actives have a fitted effect of over 45% in size
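PC12 cells stably carrying ecdysone-inducible Htt exon 1 (Q103)–GFP were induced with 100 nM tebufenozide (final) alongside library compounds in a dose series. Cytoprotection was scored as retained ATP by ATPlite luminescence.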
HTT aggregate: qHTS Multiplex Assay to Identify Dual Action Probes in a Cell Model of Huntington: Aggregate Formation (GFP). PC12 HttQ103-GFP aggregates, Acumen cytometry, 40 h. Potency, µM (highest dose often 46.1 µM), for the others: at the top dose activity change, negative = inhibition, usual class: inhibitors. actives 1.1% (n = 220,000); also: potency is read from the fitted curve at half-maximal effect; % is scaled to controls: 0 for no effect and ±100 for the full control effect; nearly all actives have a fitted effect of over 60% in size
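Multiplexed with ATP-based cell death, this channel scores GFP aggregates in PC12 cells expressing inducible HTTex1-Q103-GFP. Induction used 100 nM tebufenozide; compounds were tested in concentration series.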
MBNL1 CUG block: qHTS Assay for Inhibitors of MBNL1-poly(CUG) RNA binding; Muscleblind-like protein 1 (Homo sapiens), Q9NR56; TR-FRET MBNL1-His/biotin-(CUG)12 binding, 665/545 ratio; Potency, µM (top dose mostly 57.5 µM), for the others: top-dose activity change, negative = inhibition, most hits filed as inhibitors; actives 0.036% (n = 280,000); active = well fitted inhibition curve with a large enough effect in the signal ratio, with a control signal flat, not every such curve was filed as active; inconclusive = small, poorly fitted or top-dose-only effect, or effect the other way, or a change in a side signal; inactive = no such curve, though single readings can be large or run the other way; the % refers to the signal ratio; also: potency is read from the fitted curve at half-maximal effect; % is scaled to controls: 0 for no effect and ±100 for the full control effect
Target sequence (Q9NR56 whole entry, looked up): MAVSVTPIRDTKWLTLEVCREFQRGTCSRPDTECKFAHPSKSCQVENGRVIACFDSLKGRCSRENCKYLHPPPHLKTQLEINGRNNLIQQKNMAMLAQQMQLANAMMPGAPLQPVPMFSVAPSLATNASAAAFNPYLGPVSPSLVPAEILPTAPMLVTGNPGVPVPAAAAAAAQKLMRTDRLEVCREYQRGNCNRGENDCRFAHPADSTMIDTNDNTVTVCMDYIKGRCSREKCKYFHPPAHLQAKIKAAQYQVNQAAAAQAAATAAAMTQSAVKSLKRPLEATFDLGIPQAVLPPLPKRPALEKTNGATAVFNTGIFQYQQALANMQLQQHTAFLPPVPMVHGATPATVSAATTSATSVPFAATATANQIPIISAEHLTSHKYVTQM
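Ratiometric TR-FRET (665 over 545 nm, excitation 340 nm) tracks disruption of MBNL1-His/biotin-(CUG)12 complex after 60 min at room temperature, with compounds at 92 nM to 58 uM final.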
CBFb RUNX1 block: qHTS Assay for Compounds Blocking the Interaction Between CBF-beta and RUNX1 for the Treatment of Acute Myeloid Leukemia | Runt-related transcription factor 1 (Homo sapiens) + Core-binding factor subunit beta … | AlphaScreen CBFb-His/RUNX1-biotin binding, biochemical | Potency, µM (series often up to 59.8 µM), without a hit: at the highest dose activity, negative = inhibition, most hits filed as inhibitors | 230,000 tested, under 10 active | AID 1477, 2009; also: % of control where 0% means no effect
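Proteins preincubated together for 20 min at RT before compound addition; 15 min later, nickel and streptavidin beads were added and left 90 min prior to AlphaScreen measurement.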
Lamin A splicing: qHTS Assay for Modulators of Lamin A Splicing; AID 1487, 2009; actives 0.01% (n = 200,000); HeLa LMNA splicing GFP/RFP minigene ratio, 48 h; Potency, µM (titrated, usually from 46.1 µM), inactives show at the highest dose ratio change, negative = inhibition, usual class: inhibitors; active = well fitted inhibition curve with a large enough effect in the signal ratio, with a control signal flat, not every such curve was filed as active; inconclusive = small, poorly fitted or top-dose-only effect, or effect the other way, or a change in a side signal; the % refers to the signal ratio; also: potency is read from the fitted curve at half-maximal effect; % is scaled to controls: 0 for no effect and ±100 for the full control effect
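S3 HeLa stable clones carrying a lamin A-EGFP splicing minigene plus DsRed2 were seeded at 600 cells/well in Opti-MEM with 2% FBS, pin-dosed and incubated 48 h at 37°C. Acumen cytometry (488 nm) gave the GFP/RFP total-intensity ratio.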
NPSR antagonist: qHTS Assay for Antagonists of the Neuropeptide S Receptor: cAMP Signal Transduction | actives 1% (n = 220,000) | Q6W5P4 | CHO-NPSR cells, cAMP TR-FRET, antagonist mode | Potency, µM (top dose mostly 38.3 µM), for inactives: at the highest dose activity change, negative = inhibition, most hits filed as inhibitors | AID 1461, 2008; also: potency is read from the fitted curve at half-maximal effect; % is scaled to controls: 0 for no effect and ±100 for the full control effect; nearly all actives have a fitted effect of over 50% in size
Target sequence (Q6W5P4 whole entry, looked up): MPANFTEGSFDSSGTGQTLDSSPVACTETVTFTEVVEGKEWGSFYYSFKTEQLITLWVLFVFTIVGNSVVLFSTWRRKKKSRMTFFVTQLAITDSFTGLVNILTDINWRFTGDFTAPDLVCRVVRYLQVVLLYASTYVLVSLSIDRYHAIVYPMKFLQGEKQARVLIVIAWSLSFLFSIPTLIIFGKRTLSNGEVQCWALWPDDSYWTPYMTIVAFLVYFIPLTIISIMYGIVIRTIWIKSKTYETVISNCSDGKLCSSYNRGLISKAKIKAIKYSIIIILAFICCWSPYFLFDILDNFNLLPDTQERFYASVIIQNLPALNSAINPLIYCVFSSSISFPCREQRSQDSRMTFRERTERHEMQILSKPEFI
* hit, by the source's call; ? = inconclusive; / = no result shown; [ ] = dose if it differs, or a comment. Unless noted, calls follow the shape of the dose curve; as a rule, active = well fitted curve in the direction sought with a large enough effect; inconclusive = small, poorly fitted or top-dose-only effect, or another doubt; inactive = no such curve, though single readings can be large; an effect the other way counts as inactive or inconclusive.

SMILES	HTT cytoprotect	HTT aggregate	MBNL1 CUG block	CBFb RUNX1 block	Lamin A splicing	NPSR antagonist
O=C(O)c1ccc(NC2=C/C(=N/S(=O)(=O)c3ccccc3)c3ccccc3C2=O)cc1	-179.7%	15.8µM*	?	?	?	?
NS(=O)(=O)c1nn2cc(-c3ccccc3)nc2s1	/	/	/	5.1%	/	/
O=C(CNC(=O)c1ccccc1Br)N/N=C/c1ccco1	/	/	27.9%	/	/	/
O=C(Nc1ccc(Cl)cc1)Nc1cc([N+](=O)[O-])ccc1F	-4.1%[10 µM]	20µM*	-6.4%	3.8%	1.5%	-12.0%
CCOC(=O)CCS(=O)(=O)c1nc(-c2ccccc2)cc(C(F)(F)F)n1	0.6%[0.074 µM]	24.1%	9.3%	3.1%	?	7.94µM*
CCCCCCC#CC1C=CC(OC(=O)OCC)C(COC(=O)OCC)O1 (configuration not stated)	2µM*	/	/	-0.6%[13.1 µM]	/	/
C/C(=C\COc1cc(=O)[nH]c2ccccc12)CC[C@@H](O)C(C)(C)O	-9.8%	/	/	/	/	/
Nc1ccc2cc3ccc(N)cc3nc2c1	-17.3%	12.6µM*	/	/	?	/
N#Cc1c(NC(=O)C(F)(F)F)sc2c3c(=O)c4ccccc4c(=O)c=3oc3ccccc3c12	-20.6%[10 µM]	/	/	/	/	/
CCCNC1=C(N(C(C)=O)c2cccc(F)c2)C(=O)c2ccccc2C1=O	-75.5%[10 µM]	11.2µM*	?	0.1%	?	5.7%
O=C(c1ccc(S(=O)(=O)c2cccc(Cl)c2)c([N+](=O)[O-])c1)N1CCN(c2ccccn2)CC1	-205.2%	11.2µM*	?	-18.3%	/	6.7%
Cc1ccc(-c2cc(C(=O)Nc3ccc(S(=O)(=O)Nc4cc(C)on4)cc3)c3ccccc3n2)c(C)c1	-1.3%	5.3%	-3.4%	-4.1%	-2.7%	10µM*
Cc1cc2n(n1)CCC(=O)N2Cc1ccc(C(=O)Nc2ccc(F)cc2F)cc1	/	/	/	/	12.6%[46 µM]	/
CC1CCC(O)C/C1=C\C=C1/CCCC2(C)C1CCC2C(C)/C=C/C(C)C(C)C (configuration not stated)	-12.5%	-18.5%	/	7.1%	/	/
CN(C)CCCOc1c2ccccc2n(Cc2ccccc2)[n+]1[O-]	/	/	/	19.8%	/	/
CCCN1C(=O)/C(=C/c2ccc(N3CCCC3)c(C)c2)NC1=S	-106.1%	12.6µM*	?	-3.2%	?	?
Cc1ccc(NC(=O)c2ccc(CN3CC(=O)N4CCCCC4C3=O)cc2)cc1C (configuration not stated)	/	/	/	/	-5.7%[46 µM]	/
Nc1c(C(=O)Nc2ccc(S(=O)(=O)N3CCCC3)cc2)sc2nc3cc4c(cc3cc12)CCC4	-20.6%[10 µM]	14.1µM*	3.7%	2.5%	-17.9%	3.4%
Cc1ccc(C)c(S(=O)(=O)Nc2ccccc2C(=O)Nc2cc(C)on2)c1	-64.9%	10µM*	1.7%	4.5%	16.7%	-14.8%[46.1 µM]
COc1cc(/C=C2\C(=O)N(c3ccc(NC(C)=O)cc3)N=C2c2ccccc2)ccc1O	/	-2.1%	5.4%	-10.5%	/	-43.5%
O=[N+]([O-])c1cc(/C=N\Nc2nc(-c3ccccc3)cs2)ccc1O	-10.5%	-20.8%	?	?	/	-49.0%
OC(COC(c1ccc(Cl)cc1)c1ccc(Cl)cc1)CN1CCN(c2ccccn2)CC1 (configuration not stated)	16.8%[10 µM]	31.6µM*	0.2%	-18.9%	?	-47.5%
Cc1ccc(C)c(NC(=O)c2ccccc2NS(=O)(=O)c2cc([N+](=O)[O-])ccc2C)c1	-51.9%[10 µM]	2.82µM*	/	-6.1%	?	-35.6%
CC1CCN(S(=O)(=O)c2ccc3c(ccc(=O)n3CC(=O)Nc3cccc(F)c3)c2)CC1	/	/	/	/	13.6%[46 µM]	/
CCCCN(C)C1=CC2=CC(=C(C#N)C#N)CCC2CC1 (configuration not stated)	5.9%[10 µM]	0.316µM*	/	19.0%	?	-34.1%
SMILES	HTT cytoprotect	HTT aggregate	MBNL1 CUG block	CBFb RUNX1 block	Lamin A splicing	NPSR antagonist
O=[N+]([O-])c1cc(/C=N\Nc2ccccn2)ccc1Cl	/	/	17.3%	/	/	/
Cc1cccc(-n2ncc3c(N4CC(C)CC(C)C4)ncnc32)c1 (configuration not stated)	-97.6%	22.4µM*	-0.7%	8.8%	-12.4%	-24.7%[46.1 µM]
Cc1cnc(C(=O)Nc2cccc3cccnc23)cn1	-75.4%	0.891µM*	0.0%	5.7%	-1.7%	-10.8%[46.1 µM]
COc1ccc(S(=O)(=O)N2CCN(c3ccc(C)cc3C)CC2)cc1OC	16.6%	35.5µM*	-3.3%	13.6%	?	-5.6%[46.1 µM]
Cn1c2ccccc2c2cc(C(=O)NNC(=O)CCl)sc21	-35.2%	15.8µM*	/	17.7%	/	-18.2%
C[C@@H](CCC[C@@H]1SC[C@H]2NC(=O)N[C@H]12)C(=O)O	-9.6%[10 µM]	/	/	/	/	/
Cc1nn(C)c(C)c1CNC(=O)c1cnn2c1NC(c1ccccc1)CC2C(F)(F)F (configuration not stated)	-8.8%[10 µM]	-6.1%	-13.8%	0.0%	3.8%	-17.9%[46.1 µM]
Cc1oc2ncn(CC(C)C)c(=O)c2c1C(=O)NC(C)c1ccccc1 (configuration not stated)	/	/	/	/	-7.7%[46 µM]	/
CCCS(=O)(=O)c1nnnn1-c1cccc(OC)c1	-69.8%	3.55µM*	-5.4%	20.4%	?	10µM*
Cc1ccc(-n2c(C)c([N+](=O)[O-])c3ccc(O)c(CN(C)C)c32)cc1	-3.9%	2.51µM*	?	-0.2%	-8.9%	-3.1%[46.1 µM]
COC(=O)C1=C(C(=O)OC)[C@@H]2N(C)c3ccc(OC)cc3[C@@]23C[C@@H](C(=O)OC)N(S(=O)(=O)c2cccs2)C3=N1	11.3%[10 µM]	/	/	2.7%[13.1 µM]	-6.3%[9.22 µM]	/
Cc1cc(C(=O)N2CCN(c3ccc(C(F)(F)F)cn3)CC2)c(C)o1	26.7%[10 µM]	-15.1%[9.22 µM]	1.2%	4.4%	9.0%[46 µM]	22.9%
CN(CCCC[C@H](CNCc1ccc(-c2ccccc2)cc1)N1C[C@H](c2ccccc2)N(CCc2ccc(Cl)c(Cl)c2)C(=O)C1=O)Cc1ccc(-c2ccccc2)cc1	-24.0%[10 µM]	?	-5.9%	-5.1%	/	10µM*
COc1ccc(S(=O)(=O)N(C(C)=O)c2ccc(OC(C)=O)c3ccccc23)cc1[N+](=O)[O-]	-4.1%[10 µM]	6.31µM*	1.5%	-10.3%	?	-18.0%[46.1 µM]
